According to PubChem BioAssay AID434982 (The Scripps Research Institute Molecular Screening Center, 2010):
Screen size: about 15,000 compounds; about 60 (0.4%) were called active. Rule as the data show it: active = activation above about 2.2%; inactive = the rest. The sample as a whole holds a higher share of actives than the screen did.

Experiment: agonists of NOTCH signaling (AID 434982)
Settings: NOTCH signaling luciferase reporter cells, luminescence; at 2.5 µM; hits give high values

activation, active:
COC(=O)c1ccc(S(=O)(=O)NNC(=O)c2cn3cc(C(F)(F)F)cc(Cl)c3n2)n1C 3.18%
Cc1cc(/C(N)=N/OC(=O)c2cccs2)c(-c2ccccc2)o1 2.72%

activation, inactive:
Cc1ccc(Oc2c(C)[nH]c(=S)[nH]c2=O)cc1 -0.61%
O=c1o[nH]c(-c2ccccc2)c1N=Nc1c(F)cccc1Cl 0.09%
NC(=S)N/N=C\Cc1nnnn1-c1ccc(Cl)cc1 0.16%
O=c1[nH]cc(Br)c(=O)[nH]1 -0.83%
CSC(=CC(=O)c1cccs1)SC -0.45%
O=C1Nc2ccccc2C12NNC(=S)NN2 -0.45%
Cn1cnc(S(=O)(=O)Nc2ccc3[nH]ccc3c2)c1 -0.46%
Cc1nc2c(ncn2-c2ccccc2)c(=O)n1NC(=O)CN1CCCC1 -4.07%
COC(=O)c1ccccc1-c1c2ccc(=O)cc-2oc2cc(O)ccc12 -0.07%
Cc1cccc(Cl)c1NC(=S)NCCNC(=O)OC(C)(C)C -0.1%
Cn1cc(Cl)c(/C=C(\C#N)C(N)=O)n1 -0.29%
CC(C)(C)OC(=O)n1ccc2cc(Br)ccc21 -0.83%
CSc1nnc(-c2ccc(C(F)(F)F)cn2)o1 0.03%
O=C(Nc1ccc(Cl)cc1)c1csc(COc2ccc3nonc3c2)n1 -0.05%
O=C1c2ccccc2C(=O)N1CNc1ccc(C2CCCCC2)cc1 -0.31%
O=[N+]([O-])c1ccc(CSc2nnc(-c3ccncc3)o2)cc1 0.14%
Cc1ccc(NC(C(=O)O)c2ccccc2)cc1 (configuration not stated) -0.61%
CC(C)S(=O)(=O)c1cscc1N/C=C(/C#N)C(=O)C1CC1 0%
CSc1cccc(NC(=O)C(=O)NCCc2ccccn2)c1 -1.05%
CC(=O)NC12CC3(C)CC(C)(CC(C)(C3)C1)C2 1.34%
COC(=O)c1ccc2snnc2c1 -0.29%
COc1ccc(OC(=O)/C=C/c2sc3ccccc3c2C)cc1 -0.25%
Cc1noc(C)c1S(=O)(=O)NCc1cc(F)cc2c1OCOC2 -0.53%
Cc1cc(-c2nc(C(=O)NN3CCCCC3)cs2)no1 -0.7%
CN(NS(=O)(=O)c1ccc(C(F)(F)F)cc1)c1cnn(C)c(=O)c1Cl -0.2%
COc1cc(NC(=O)c2ncc(C(F)(F)F)cc2Cl)c(C(=O)O)cc1OC -0.4%
Cc1ccc(SCC(=O)Nc2ccc(F)cc2F)cc1 0.31%
Cn1nccc1NC(=O)CC(CC(=O)O)c1ccccc1 (configuration not stated) 0.57%
CCOc1c(N2CCCCC2)c(=O)c1=O -0.13%
CCOC(=O)C(=CNc1cc(C(F)(F)F)ccc1NCc1ccccc1)C(=O)OCC -0.25%
O=C(CN1C(=O)/C(=C/c2ccccc2Cl)N=C1c1ccccc1)c1ccccc1 -0.14%
Cc1nc(-c2ncc(-c3ccccc3)o2)c(C(F)(F)F)o1 -4.8%
Cc1ccc(S(=O)(=O)N/N=C/c2ccc(O)cc2O)cc1 -0.7%
O=C(Sc1ccccc1)c1ccc(C(F)(F)F)cc1 -0.46%
COc1cccc(NC(=S)NNC(=S)NC2CC3CCC2C3)c1 (configuration not stated) -0.54%
O=S(=O)(CCSc1ccccc1NS(=O)(=O)c1cccs1)c1ccc(Cl)cc1 -0.38%
Oc1ccccc1C=NCCCN=Cc1ccccc1O -0.99%
Cn1c(=O)c2c(ncn2Cc2nnc(-c3ccccc3)o2)n(C)c1=O -0.05%
CC1(C)C2CC[C@](C)(C2)C1NC(=O)c1c(Cl)cccc1Cl (some centres not stated) -0.41%
Cn1cnc([N+](=O)[O-])c1N1CCN(C(c2ccccc2)c2ccccc2)CC1 -0.25%
O=C(O)/C=C/C(=O)Nc1ccc(NC(=O)c2ccccc2O)cc1 0.22%
O=C(Cc1cc(F)cc(F)c1)n1nccc1-c1cccs1 -0.68%
CCCN(CCC)S(=O)(=O)c1ccc(C(=O)Oc2c(C)cccc2OC)cc1 0.36%
O=C(Nc1cccnc1Oc1ncnc2cc(Cl)ccc12)c1ccc(F)cc1 -5.46%
O=C(Nc1ccccc1C(=O)NC1CCSC1)c1cccc(Cl)c1 (configuration not stated) -0.57%
O=S(=O)(Oc1ncccc1C(F)(F)F)c1cccc(F)c1 -0.36%
CCOC(=O)C(=CNNc1ccc(C(=O)O)cc1[N+](=O)[O-])C(=O)OCC -0.57%
Cc1cc(C(F)(F)F)nc2c(-c3noc(-c4ccccc4)n3)cnn12 -0.99%
O=C(O)c1ccccc1Nc1ccccc1F -0.29%
O=C(O)C1CC2CC1CCC2O (configuration not stated) -0.37%
O=C(Cc1cccc2ccccc12)NNC(=O)Nc1ccc(Cl)cc1 -0.03%
Cc1onc(-c2ccccc2Cl)c1NC(=O)N1c2ccc(F)cc2CCC1C (configuration not stated) -0.44%
O=C(O)c1ncoc1-c1cccc(Cl)c1 -0.29%
N#CC1(C#N)C(c2ccc(Cl)c(Cl)c2)C1(C#N)C#N -0.6%
COC(=O)c1ccc(S(=O)(=O)N2CCN(c3ccc([N+](=O)[O-])cn3)CC2)n1C 0.16%
c1ccc2c(-c3csc(-c4ccc5c(c4)OCCO5)n3)csc2c1 -0.45%
O=S(=O)(c1ccc(Cl)cc1)n1nccc1/C=C/c1cccs1 0.05%
CCOC(=O)c1c(C)nn(-c2ncccc2NC(=O)Nc2cccc(Cl)c2Cl)c1C -0.32%
N/C(Cc1cccs1)=N\OC(=O)c1ccccc1 -0.76%
N#Cc1nccnc1N1CCN(C(=O)c2ccccc2)CC1 -0.2%
Fc1ccc(NC(=S)N2CCN=C2Nc2ccc(F)cc2)cc1 -1.11%
Cc1oc(C(C)(C)C)cc1C(=O)NC1Cc2ccccc2C1 -0.44%
COC(=O)c1scc(S(=O)(=O)Cc2ccco2)c1N/N=C(\C#N)S(=O)(=O)C(C)C 0.15%
NNC(=O)c1cc(OCC(F)(F)F)nc(OCC(F)(F)F)c1 -0.48%
CCSC(=O)NCc1ccccc1 -0.05%
CCOC(=O)Cc1cnc(NN=C2C3CC4CC(C3)CC2C4)s1 -0.83%
CS(=O)(=O)Nc1ccc(/C(N)=N/OC(=O)c2cccs2)cc1 -0.39%
CS(=O)(=O)c1csc(C(=O)NCc2cccnc2)c1Cl -0.31%
O=C(Nc1ccccc1N1CCOCC1)NC1CCN(C(=O)OCc2ccccc2)CC1 -0.87%
O=C(O)CC(CC(=O)Nc1cc(C(F)(F)F)ccc1N1CCOCC1)c1ccccc1 (configuration not stated) -0.05%
N#Cc1c(-c2cccs2)cc(-c2cccs2)nc1N -0.55%
FC(F)(F)c1cc(-c2ccc(Br)cc2)n[nH]1 0.22%
CCOC(=O)C(O)(NC(=O)Nc1ccccc1)C(F)(F)F (configuration not stated) -0.73%
CN(C)c1ccc(/C=C(\C#N)S(C)(=O)=O)c(Cl)c1 -0.47%
NC(=O)C1CCN(CC(O)COc2ccc(Cl)c(Cl)c2)CC1 (configuration not stated) -0.63%
Cc1ccc(CSC(=N)N)cc1 0.1%
CC(=O)/C(=C\N(C)C)c1ncccc1[N+](=O)[O-] 0%
O=c1[nH]c2ccccc2c(=O)n1CCSc1ccc(Cl)cc1 -0.73%
CNC(=S)NNC(=O)c1cc(C)on1 -0.11%
COC(=O)c1sccc1S(=O)(=O)Nc1ccccc1Sc1ncnc2c(C)csc12 -0.68%
O/N=C/c1ccc(F)c(Cl)c1 0.44%
Clc1ccc(C=NCc2cccnc2)c(Cl)c1 -0.28%
CN(n1cnc2ccccc2c1=O)S(=O)(=O)c1cc(Cl)sc1Cl -0.39%
CCOC(=O)CC(=O)CSc1nnc(N)s1 0%
O=C(Nn1cnnc1)c1ccc([N+](=O)[O-])cc1 -0.58%
CC(N)=NCCc1ccncc1 -0.78%
COc1ccc(Cc2nc(C(C)(C)C)cs2)cc1 0.28%
CCOC(=O)CCC(=O)OC(C(=O)c1ccccc1)c1ccccc1 (configuration not stated) -0.16%
N#Cc1ccc(-c2csc(COc3ccccc3Cl)n2)cc1 0.49%
CC(C)(C)NC(=O)NCC(c1ccc[nH]1)C(F)(F)F (configuration not stated) -0.29%
CCCCc1c(O)cc(-c2ccccc2)n(Cc2ccccc2)c1=O -0.19%
O=C(Cn1nnc(N2CCOCC2)n1)N/N=C/c1ccc(-c2cccc([N+](=O)[O-])c2)o1 -0.66%
COC(=O)c1sc(SC)c(-c2ccn[nH]2)c1C 0.4%
Cc1ncn2cc(-c3ccc(Cl)cc3Cl)[nH]c(=O)c12 -0.34%
CCOC(=O)CCSc1cc(-n2cccc2)c(Cl)cc1[N+](=O)[O-] -0.25%
Cc1[nH]c2c(F)cc(F)cc2c(=O)c1I -0.36%
CCCCc1ccc(-n2c(-c3ccc(F)cc3)coc2=O)cc1 -0.29%
CCCC1NC(=O)NC(C)=C1C(=O)OCC (configuration not stated) -0.61%
CNC(=S)Nc1cscc1S(=O)(=O)c1ccc(Cl)cc1 -0.17%
CCOC(=O)c1ccc(NC)c(N)c1 -0.75%
O=C(Cn1c(=Nc2ccc(F)cc2)oc2ccccc2c1=O)c1ccccc1 -0.66%
Nc1nc(C23CC4CC(CC(C4)C2)C3)cs1 -0.6%
CNC(=S)NNC(=O)CSc1cccs1 1.08%
c1ccc(-c2nsc(N3CCNCC3)n2)cc1 0.94%
CN(C)/C=C1/C(=O)NN=C1CSc1ccc(Cl)cc1 -0.25%
CC(=O)N1c2ccccc2C=Cc2ccccc21 -5.39%
COCCOc1ccc(NC(=S)N2CCOCC2)cc1 0.32%
CC(C)(C)c1csc(Sc2ccc([N+](=O)[O-])cc2[N+](=O)[O-])n1 -0.69%
O=C(N/N=C/c1cccs1)C(=O)Nc1ccc(Cl)c(Cl)c1 -0.5%
COC(=O)c1cc(OC)c(OC)cc1NC(=O)CSc1ccc(Cl)cc1 -0.78%
